The campaign covered roughly 53,000 sequences. About 3,700 (7%) were called active. Only a selection was taken, and actives are over-represented in it overall. A number with no mark means an inactive call.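 How the source made its calls: active means gene knockdowns whose robust z-score for IL-1 alpha signal is at least 2 or at most -2, so actives lie on both sides; inactive means the rest.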
Assay: Components of the Cytosolic LPS Sensing Pathway: Gene Identification via Genome-wide siRNA Screen
Details: RAW264.7 macrophages, IL-1a HTRF, actives lie on both sides, screened at 100 nM (by protocol), cells primed 5 h with Pam3CSK4 first
Excerpt: Non-canonical inflammasome activation by cytosolic LPS is a critical component of the host response to Gram-negative bacterial infection, however we lack a comprehensive understanding of the cellular processes that control this pathway. Here we describe a genome-wide siRNA screen to identify genes regulating the mouse macrophage IL-1 alpha response to cytosolic LPS.
RAW264.7 cells were maintained in complete DMEM media, comprising DMEM with 4.5 g/L glucose, 10% FBS (Gemini Bio-Products, West Sacramento, CA), 2 mM Glutamine (Lonza) and 20 mM HEPES (Lonza), hereafter complete DMEM.
The RNAi screen was conducted in 384-well format using the Ambion Silencer Mouse Genome siRNA Library (#4391425), which consists of three unique, nonoverlapping, nonpooled siRNAs for each of 17,000 gene targets. siRNA reagents ([…]) were stamped into 384-well white flat-bottom microplates (Corning, 3570) using a Velocity11 VPrep liquid handling system (Agilent) integrated into a BioCel robotic platform (Agilent) in columns 1-22, leaving columns 23-24 empty for negative (Ambion, Negative control #1) and positive (mouse Casp4) controls, respectively. The median value of each plate's negative control column was used to normalize sample wells, and the positive control was used to assess transfection efficiency and assay performance.
Lipofectamine RNAiMAX Transfection Reagent ([…]; Invitrogen) was added in […] serum-free, antibiotic-free media to plate wells using a Thermo Scientific Matrix WellMate and Microplate Stacker. Plates were incubated for 45 min at room temperature to allow for the sufficient formation of siRNA-lipid complexes. Cells were seeded at a density of 1x10^4 cells per well in 20 microL media containing 20% (vol/vol) FBS without antibiotics. The final concentration of siRNA in each well was 100 nM. Cells were cultured for 48h at 37 degrees C in 5% CO2 before addition of […] of TLR ligand Pam3CSK4 for 5 hours. The medium was then removed, replaced with […] growth media and cell were transfected with […] of LipidA and TransIT-TKO (Mirus) for 24 hour. At the end of the LipidA treatment, […] of supernatant was transferred to a 384 Greiner Bio-one non-binding low volume plate and […] of IL-1a HTRF reagent (Cisbio, 62MIL1APEH) was added and incubated at room temperature overnight. The plates were read on an EnVision plate reader (PerkinElmer). Cell viability was measured by adding 20ul Cell Titer Glo to the original plate and running a luminescence read on the EnVision. The quantified IL-1a signal for each siRNA gene-targeted well was divided by the median of the negative control wells and multiplied by 100 to achieve a negative control normalized value for each well/siRNA. This normalized value was then used to generate a robust z-score by first taking the log of each value and then by subtracting the median and dividing by the […].

Row | Sequence | z-score
1 | GGUGUAUUGAGCUAAACAUTT against Rnft2 | -0.344
2 | CGUGGAGUAAGGAGAAUAUTT against Ints7 | 0.364
3 | GGUAUGCACUCACACCAGATT against Mus81 | 0.73
4 | GGUGUUGAAAUAAUUUCUCTT against Phospho2 | -0.285
5 | GGACAAGAGGUACACAAACTT against Eif3d | 2.83 (active)
6 | GGCUGGUAAUUCACUUAAUTT against Kcnk2 | -2.54 (active)
7 | GCCCUCAACCAUAAUUCAATT against Zscan21 | 2.15 (active)
8 | GCCCGUGUGUAAGUGCAAATT against Wfikkn2 | 2.25 (active)
9 | GGGAUAAAGAUGAAGAACUTT against Tmem167b | 1.31
10 | GCACACCUAUGUCCACUCUTT against Aars | -0.923
11 | GGUACAACAGACUAUGCAATT against Snai1 | 0.886
12 | CCAACCUCCCAUUCUGAAUTT against Ttc22 | 1.71
13 | GGUUUGCCUGUGCUGAUAUTT against Olfr549 | -0.617
14 | GCAUUGGACUCAUAAUUUUTT against Aadat | 0.0399
15 | CCUCAUAGGCUUGACAAUUTT against Exoc2 | -0.0626
16 | CCUCAAACUCGGUUUGAUUTT against Acp6 | -0.773
17 | GGAUCUUGAUAGACUGAUGTT against Rhox5 | 0.362
18 | GGAAUAUACCCUGAAACAUTT against Fam71d | 0.0244
19 | GCAUAAACUAACCACUUAGTT against Evi2b | -1.77
20 | GCAAGAGCAUGCUUACGGUTT against Ccl1 | -0.324
21 | UCACCAUCUUGAAGAUUCGTT against Olfr486 | -0.792
22 | GGCAGCAGUUAAUUUACUUTT against Mmp21 | -1.71

Row | Sequence | z-score
23 | CCAUGUAUGCCUCAACAUATT against Ltf | 0.517
24 | GCCCUCUGUGAGUAGUAAUTT against Shroom3 | 0.603
25 | CCCAAGAUCUAAGAGUAUUTT against Rin3 | -1.18
26 | GGCCAGACAAAUGAUGCCATT against Slc25a30 | -3.04 (active)
27 | CCUCAAUUGCAUGUGACCUTT against Itgb1bp1 | -2.32 (active)
28 | GCGAAAGAUAUUGUGGAAGTT against Dixdc1 | -0.511
29 | GGACCAAAGAUGCAUCAGUTT against Zfyve16 | -0.788
30 | GCGUAUAGGUGAUGUACAGTT against Smad3 | 2.28 (active)
31 | GGAUUGAAGCAGGCAGCUUTT against Purb | -0.787
32 | GCAGGCUAUGUUCUGGAAUTT against Zfp212 | 2.34 (active)
33 | GGUGGUUUUCAGCAAGUACTT against Pde9a | -0.514
34 | CCUUUGUAGGAACAAUUUATT against Phlda1 | 0.409
35 | GGUGAUCACAAAUAUGAUGTT against Ubxn2b | -0.173
36 | GGAAGAGCUGCUGAAUUCATT against Mthfd2 | 0.052
37 | GCCAAAGACUCUUAUAAGUTT against Bnc1 | -0.455
38 | GGAAGAGAAGCUGAACAAGTT against Gja1 | 2.53 (active)
39 | GCCUACAUUCACUCACUCCTT against Olfr1061 | -0.016
40 | CCGAAUAGUAGAUAUUAGATT against Zbtb1 | -0.628
41 | GGAUAAUUGAUCAUAGAGGTT against Ufm1 | -0.495
42 | GGGAAAAACACUUCUCACUTT against Slc35e2 | -0.238
43 | GGAUGUCUGGAAUGAAACATT against Slc17a4 | -3.16 (active)
44 | GGCUUUGGCAUGAUUGGCCTT against Tmem214 | -2.72 (active)

Row | Sequence | z-score
45 | GGUGGUUUUCAUGUUUCCCTT against Olfr574 | -1.48
46 | GGAAGUCAAGAAAGUGGCCTT against H1f0 | -0.294
47 | GCUACUAAAUUCUGUUUUGTT against Nol4l | 0.325
48 | GGCUUGAUGAAGAGAAUAUTT against Oog4 | -1.45
49 | GCUCAACUUACGUUCACUCTT against Vps72 | -2.53 (active)
50 | GCAAUCUGUCCUUCUGUGATT against Olfr1133 | -0.818
51 | GGAACAGAUCUCUGAUAUATT against Sub1 | 0.564
52 | GGUGUCUCUGAUGAAUCACTT against Syt15 | 1.21
53 | CGAGCCCAUGUCAGAUCAGTT against Minar1 | -2.33 (active)
54 | GGAUGAAACGGGUGCCUAUTT against Kctd5 | 3.33 (active)
55 | GGCCUCUAUCUUCCAACAATT against Tent4a | -2.06 (active)
56 | AAGGACGAUCCUGAUUUCATT against Gm5431 | 0.828
57 | GGGAUUUUGAGUUUGAUGCTT against Zc3h10 | -1.03
58 | CCAUGCACAAUUACAAGCUTT against Ret | -0.000288
59 | GGAAGAAAAAGAUGAGAAATT against Hrc | 0.394
60 | GGUAUAAUUGGAAUUGUGATT against Morc1 | -0.658
61 | CCCAGCAGAAUAACUGCCATT against Pantr1 | 2.55 (active)
62 | GAAAUGAGUCCUUGAAAAGTT against Olfr127 | -0.0661
63 | GGUUAUCCAACCUAGAAUATT against Tmlhe | 0.74
64 | GGAGAUGAAAAAAACGAGCTT against Rxylt1 | -0.222
65 | GGAAAGCAAAAAGUUUCAGTT against Fam118b | -1.14
66 | GGAGAAUGACUAGGUAAUCTT against A130010J15Rik | 1.27

Row | Sequence | z-score
67 | CGUUAGCAUCAGGUCAAGUTT against Zfp251 | -0.323
68 | GGAUUUAGCCAAUCAAUCUTT against Cdc14b | -0.872
69 | GGAGAACUAUUCAGAAACUTT against Btbd11 | -0.0178
70 | GGGUCAGAUUUUCAAUGUCTT against Bmpr1b | 0.8
71 | GCAUUGUGAAUAUUCAGAUTT against Cers4 | 0.623
72 | GCCACAAGAUACCAUCAGATT against Bex1 | -1.66
73 | GGGACACUAGAAGUAGGGATT against Pramel4 | 0.299
74 | GGUAAAAAGUACAAGUGGGTT against Slc17a5 | -0.909
75 | GGACCUGAGAGACUCUUUGTT against Ip6k2 | -3 (active)
76 | CCAACACGUUGCACAGAGUTT against A830073O21Rik | 0.611
77 | GCUGAUAACCUGAUCAACGTT against Nars | 0.0406
78 | GGGUUUCCUUAUGAGAAAGTT against Mien1 | -0.606
79 | GGCGGUUCAAAUGUCCUCATT against Fut2 | -2.02 (active)
80 | GCCAACAUGUAUCAAAGCUTT against Rpgr | -1.11
81 | GCCUUACUACUACAACAACTT against Prpf40b | 2.08 (active)
82 | GGAUCAUCUCUUUGGGCUGTT against Tmem37 | 0.127
83 | GCUUUGAUGGAUUCUAAUCTT against Htt | 1.09
84 | GGGAGCUAUUUAUCCUAUUTT against Zc4h2 | 0.214
85 | CCCUUGAUUACACCACAGUTT against Cfc1 | -2.6 (active)
86 | GCUUGGACCAUAAAUACUGTT against Senp5 | 0.051
87 | GGCUAAGACUAUGUUGUAATT against Smcp | -1.48
88 | GGACAUUCUCAAAUCUUGATT against Praf2 | 0.244

Row | Sequence | z-score
89 | GGCACAAAAGAAGAUCCUGTT against Tnfaip8 | -1.53
90 | CCUAAAAGUGCCUUACUAATT against Ftdc2 | 0.679
91 | GGUAGCUAUUAAAGAAUCCTT against AW209491 | 1.12
92 | GUGAGACCAAGUUACAGGATT against Olfr1504 | 1.5
93 | CCUUCCUACCGGAGAAUGATT against Capn6 | -0.341
94 | GCCAAAGUAGCAUUAGUGATT against Dip2b | -1.39
95 | GGAUCUCCUUUUUUUUCAATT against Gabrr1 | 0.0887
96 | GGAAGUGGCGAGGUUCUAUTT against Folr1 | 0.782
97 | GGUCACUGUUAGUUAUUAATT against Tcerg1l | 0.954
98 | GGUAUACACAUGAAAACCATT against Ccdc137 | -0.548
99 | GCAGCUUAAGUUGCCCAAGTT against Aatk | -0.27
100 | CCGAGAUUGCCUGUUUGGUTT against Rnf144b | 2.08 (active)
101 | GCUAGGUGUUUGAAGCCUCTT against Mixl1 | -0.834
102 | CCCUUAAAGGGUAGCAUUUTT against Ncan | 0.837
103 | GGUAUUUUGACCGAAUCAATT against Add3 | -0.294
104 | CCACUAUGGCGACCAGAUUTT against Mfap2 | 0.0375
105 | CCUAUAACAUCCACCUUCATT against Yipf3 | -0.508
106 | GGACAAAGUGAAUUAUAGCTT against Tmem123 | 1.12
107 | GGAGAUUCUGUAGGUUAUUTT against Lrat | 0.0632
108 | GCCUGGUUAUUAAUUUAUCTT against Dzank1 | -0.724
